Laboratory results reported in the supplement of paper PMC10077471.
Over roughly 1,900 compounds, “excess over highest single agent (ExcessHSA) synergy score, 6x6 matrix” has its median near -83; the lowest 2% begin near -370. The entries come from a sample that favours the lowest values as a whole.

System: NCI-H446
Experiment: excess over highest single agent (ExcessHSA) synergy score, 6x6 matrix; higher = less synergy (more negative = stronger synergy)
Details: 72 h; CellTiter-Glo viability

| Compound | excess over highest single agent |
| --- | --- |
| Oc1ccc([C@@H]2Oc3ccc(O)cc3[C@@H]3CCC[C@@H]32)cc1 + Cc1sc2c(c1C)C(c1ccc(Cl)cc1)=N[C@@H](CC(=O)OC(C)(C)C)c1nnc(C)n1-2 [NCGC00250412-19] | -48.9 |
| CN1CCN(c2ncc(-c3cc(Cl)cc(Cl)c3Cl)c(N)n2)CC1 + Cc1sc2c(c1C)C(c1ccc(Cl)cc1)=N[C@@H](CC(=O)OC(C)(C)C)c1nnc(C)n1-2 [NCGC00250412-19] | -219 |
| CC(C)(C)OC(=O)CN(Cc1ccc(Cl)cc1)Cc1ccc([N+](=O)[O-])s1 + Cc1sc2c(c1C)C(c1ccc(Cl)cc1)=N[C@@H](CC(=O)OC(C)(C)C)c1nnc(C)n1-2 [NCGC00250412-19] | 27 |
| CCOC(=O)N1CCN([N+]([O-])=NOc2ccc([N+](=O)[O-])cc2[N+](=O)[O-])CC1 + Cc1sc2c(c1C)C(c1ccc(Cl)cc1)=N[C@@H](CC(=O)OC(C)(C)C)c1nnc(C)n1-2 [NCGC00250412-19] | -84.4 |
| CC(C)n1cnc2c(NCCCCCCNC(=O)OC(C)(C)C)nc(NCCO)nc21 + Cc1sc2c(c1C)C(c1ccc(Cl)cc1)=N[C@@H](CC(=O)OC(C)(C)C)c1nnc(C)n1-2 [NCGC00250412-19] | -65.3 |
| O=C(c1ccc(Nc2nccc(-c3cc4ccccc4s3)n2)cc1)N1CCC(N2CCCC2)CC1 + Cc1sc2c(c1C)C(c1ccc(Cl)cc1)=N[C@@H](CC(=O)OC(C)(C)C)c1nnc(C)n1-2 [NCGC00250412-19] | -181 |
| Cc1cc(=O)c2c(O)c3c(O)cc(=O)c4c3c3c(cc(O)c1c23)C(C)(C)C=4O + Cc1sc2c(c1C)C(c1ccc(Cl)cc1)=N[C@@H](CC(=O)OC(C)(C)C)c1nnc(C)n1-2 [NCGC00250412-19] | -128 |
| CC1=C(C(=O)Nc2cc3cn[nH]c3cc2F)C(c2ccc(Cl)cc2F)N=C(c2ccnc(Cl)c2)N1 (configuration not stated) + Cc1sc2c(c1C)C(c1ccc(Cl)cc1)=N[C@@H](CC(=O)OC(C)(C)C)c1nnc(C)n1-2 [NCGC00250412-19] | -142 |
| COc1ccc2c(c1)CC[C@H](CN(C)CC(=O)O)[C@@H]2c1ccccc1 + Cc1sc2c(c1C)C(c1ccc(Cl)cc1)=N[C@@H](CC(=O)OC(C)(C)C)c1nnc(C)n1-2 [NCGC00250412-19] | -220 |
| CN(C)Cc1c(C(=O)NCCOc2ccc(C(=O)NO)cc2)oc2ccccc12 + Cc1sc2c(c1C)C(c1ccc(Cl)cc1)=N[C@@H](CC(=O)OC(C)(C)C)c1nnc(C)n1-2 [NCGC00250412-19] | -152 |
| Cc1ccc2nc(NC(=O)CSc3nc4c(c(=O)n3-c3ccccc3)SCC4)sc2c1 + Cc1sc2c(c1C)C(c1ccc(Cl)cc1)=N[C@@H](CC(=O)OC(C)(C)C)c1nnc(C)n1-2 [NCGC00250412-19] | 84.8 |
| Cc1cc(OCCCc2c(C(=O)O)n(Cc3cccnc3)c3c(-c4c(COc5ccc(N6CCN([S+](C)(=O)[O-])CC6)cc5)nn(C)c4C)cccc23)cc(C)c1Cl + Cc1sc2c(c1C)C(c1ccc(Cl)cc1)=N[C@@H](CC(=O)OC(C)(C)C)c1nnc(C)n1-2 [NCGC00250412-19] | -31.2 |
| CNC(=O)c1ccc(N2C(=S)N(c3cnc(C#N)c(C(F)(F)F)c3)C(=O)C23CCC3)cc1F + Cc1sc2c(c1C)C(c1ccc(Cl)cc1)=N[C@@H](CC(=O)OC(C)(C)C)c1nnc(C)n1-2 [NCGC00250412-19] | -9.84 |
| CNC(=O)c1ccc(N2C(=S)N(c3ccc(C#N)c(C(F)(F)F)c3)C(=O)C23CCC3)cc1F + Cc1sc2c(c1C)C(c1ccc(Cl)cc1)=N[C@@H](CC(=O)OC(C)(C)C)c1nnc(C)n1-2 [NCGC00250412-19] | -51.1 |
| CN(C)CCOc1cc(-c2cn[nH]c2)ccc1NC(=O)C1COc2ccccc2O1 (configuration not stated) + Cc1sc2c(c1C)C(c1ccc(Cl)cc1)=N[C@@H](CC(=O)OC(C)(C)C)c1nnc(C)n1-2 [NCGC00250412-19] | -160 |
| Cn1c(=O)c(-c2c(Cl)cccc2Cl)cc2cnc(Nc3cccc(C(=O)O)c3)nc21 + Cc1sc2c(c1C)C(c1ccc(Cl)cc1)=N[C@@H](CC(=O)OC(C)(C)C)c1nnc(C)n1-2 [NCGC00250412-19] | -131 |
| N#Cc1cc(NC(=O)Nc2nnc(-c3ccncc3)s2)ccc1-c1cn[nH]c1 + Cc1sc2c(c1C)C(c1ccc(Cl)cc1)=N[C@@H](CC(=O)OC(C)(C)C)c1nnc(C)n1-2 [NCGC00250412-19] | 313 |
| CS[C@H]1SC[C@H]2C(=O)N(C)[C@@H](C(C)C)C(=O)OC[C@@H](NC(=O)c3cnc4ccccc4n3)C(=O)N[C@@H](C)C(=O)N(C)[C@@H]1C(=O)N(C)[C@@H](C(C)C)C(=O)OC[C@@H](NC(=O)c1cnc3ccccc3n1)C(=O)N[C@@H](C)C(=O)N2C + Cc1sc2c(c1C)C(c1ccc(Cl)cc1)=N[C@@H](CC(=O)OC(C)(C)C)c1nnc(C)n1-2 [NCGC00250412-19] | 15.3 |
| O=C(O)CCNc1cc(N2CCc3ccccc3CC2)nc(-c2ccccn2)n1 + Cc1sc2c(c1C)C(c1ccc(Cl)cc1)=N[C@@H](CC(=O)OC(C)(C)C)c1nnc(C)n1-2 [NCGC00250412-19] | -73 |
| O=C1CSC(=O)N1C(CCc1ccncc1)COc1ccc(-c2cccc([N+](=O)[O-])c2)cc1 (configuration not stated) + Cc1sc2c(c1C)C(c1ccc(Cl)cc1)=N[C@@H](CC(=O)OC(C)(C)C)c1nnc(C)n1-2 [NCGC00250412-19] | -96.7 |
| O=C(O)c1ccc2cc(-c3ccc(O)c(C45CC6CC(CC(C6)C4)C5)c3)ccc2c1 + Cc1sc2c(c1C)C(c1ccc(Cl)cc1)=N[C@@H](CC(=O)OC(C)(C)C)c1nnc(C)n1-2 [NCGC00250412-19] | -225 |
| O=C(OCC#CCSc1nnc(-c2cccc3ccccc23)o1)c1cc2ccccc2s1 + Cc1sc2c(c1C)C(c1ccc(Cl)cc1)=N[C@@H](CC(=O)OC(C)(C)C)c1nnc(C)n1-2 [NCGC00250412-19] | -169 |
